Shown are actives, neighbours in structure and some others; about 3% of the full set was active somewhere.
KDM5B inh = Primary screen for KDM5B Histone Demethylases FDH-coupled qHTS. 2.6% of 220,000 active. Potency, µM (top dose mostly 57.7 µM), usual class: inhibitors. KDM5B demethylase, FDH-coupled NADH fluorescence (FDH is formaldehyde dehydrogenase). Lysine-specific demethylase 5B (Homo sapiens), Q9UGL1; note: nearly all actives have a fitted effect of over 70% in size
Target sequence (Q9UGL1 whole entry, looked up): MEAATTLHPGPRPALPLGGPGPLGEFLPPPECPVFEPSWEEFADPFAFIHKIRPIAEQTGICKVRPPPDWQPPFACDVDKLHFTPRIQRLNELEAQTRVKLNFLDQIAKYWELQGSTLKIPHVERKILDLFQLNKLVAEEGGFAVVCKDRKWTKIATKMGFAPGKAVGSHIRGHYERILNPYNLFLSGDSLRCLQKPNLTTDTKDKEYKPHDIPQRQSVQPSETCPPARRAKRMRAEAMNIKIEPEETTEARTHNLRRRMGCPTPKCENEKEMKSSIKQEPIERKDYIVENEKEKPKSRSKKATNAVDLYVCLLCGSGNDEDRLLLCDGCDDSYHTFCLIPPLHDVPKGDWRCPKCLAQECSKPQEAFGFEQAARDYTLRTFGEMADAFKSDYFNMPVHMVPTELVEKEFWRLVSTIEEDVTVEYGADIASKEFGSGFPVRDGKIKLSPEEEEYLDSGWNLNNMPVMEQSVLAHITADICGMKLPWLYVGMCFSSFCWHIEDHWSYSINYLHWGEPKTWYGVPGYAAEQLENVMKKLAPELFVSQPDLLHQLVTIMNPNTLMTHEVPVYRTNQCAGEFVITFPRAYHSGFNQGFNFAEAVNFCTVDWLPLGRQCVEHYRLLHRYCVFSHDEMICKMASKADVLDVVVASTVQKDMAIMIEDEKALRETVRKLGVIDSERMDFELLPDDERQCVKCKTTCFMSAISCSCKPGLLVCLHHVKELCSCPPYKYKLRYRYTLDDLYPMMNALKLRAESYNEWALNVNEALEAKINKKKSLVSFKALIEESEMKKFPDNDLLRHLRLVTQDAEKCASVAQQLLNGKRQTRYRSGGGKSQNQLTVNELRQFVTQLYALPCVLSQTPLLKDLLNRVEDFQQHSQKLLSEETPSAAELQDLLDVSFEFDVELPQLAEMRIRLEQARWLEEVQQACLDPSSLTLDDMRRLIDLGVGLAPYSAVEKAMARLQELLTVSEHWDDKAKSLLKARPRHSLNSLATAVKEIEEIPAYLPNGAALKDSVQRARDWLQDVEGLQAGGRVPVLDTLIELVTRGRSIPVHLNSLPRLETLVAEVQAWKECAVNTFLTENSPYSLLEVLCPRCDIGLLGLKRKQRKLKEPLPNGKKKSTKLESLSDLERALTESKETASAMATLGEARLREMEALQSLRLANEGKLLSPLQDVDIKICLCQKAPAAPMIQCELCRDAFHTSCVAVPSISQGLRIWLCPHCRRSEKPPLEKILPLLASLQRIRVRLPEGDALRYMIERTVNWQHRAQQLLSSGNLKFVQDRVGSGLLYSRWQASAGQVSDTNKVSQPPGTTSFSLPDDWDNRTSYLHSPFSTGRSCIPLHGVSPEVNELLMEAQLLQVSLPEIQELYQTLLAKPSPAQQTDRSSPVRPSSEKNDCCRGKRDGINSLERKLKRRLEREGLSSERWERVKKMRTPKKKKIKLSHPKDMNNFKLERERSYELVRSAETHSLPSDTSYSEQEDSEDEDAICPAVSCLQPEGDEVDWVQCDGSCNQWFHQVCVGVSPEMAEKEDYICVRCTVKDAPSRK
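Coupled FDH/NAD⁺ fluorescence readout. KDM5BΔAP 200 nM final; compound titration, 10 min RT preincubation; substrate mix 12.5 µM H3K4me3, 25 µM 2-OG, 50 µM Fe(II), 100 µM ascorbate, 0.25 mM NAD⁺, 0.25 U/mL FDH; ΔRFU over 30 min.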
IP6K1 inhibitor = Primary qHTS assay for small molecule inhibitors of Inositol hexaphosphate kinase 1 (IP6K1). activity change, % (series mostly up to about 58 µM). AID 1645851, 2021. Inositol hexakisphosphate kinase 1 (Homo sapiens), Q92551. IP6K1 kinase, ADP-Glo luminescence, 2 h; active compounds read low. 0.81% of 140,000 active; in the data active = activity change below about -25%
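ADP-Glo luminescence measures ADP made by human IP6K1 during a 2 h RT reaction with ATP/IP6 (mix at 1.3 mM/130 uM); top library doses 57.5 and 19.1 uM final.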
SNCA expr inhib = Primary qHTS assay for inhibitors of alpha-synuclein gene (SNCA) expression. HEK-293 SNCA-luciferase knock-in, luminescence, 24 h. Potency, µM (series often up to 57.2 µM), actives largely listed as inhibitors. 0.17% of 140,000 active; note: nearly all actives have a fitted effect of over 45% in size
SNCA viab count = GF-AFC viability counterscreen for inhibitors of alpha-synuclein gene (SNCA) expression. HEK-293-SNCA-luc viability, GF-AFC fluorescence, 24 h. Potency, µM (series often up to 57.1 µM), most hits filed as cytotoxic. 0.12% of 150,000 active. AID 1671193, 2021; note: nearly all actives have a fitted effect of over 30% in size
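Cytotoxicity counterscreen: after 24 h compound treatment of genome-edited SNCA-luciferase HEK-293 cells, live-cell protease substrate GF-AFC read by fluorescence after 30 min; activity scaled between DMSO (0%) and medium-only (-100%), curves Hill-fitted.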
Large screens that a line does not name were inactive. Unless noted, calls come from the whole dose curve; as a rule, active = well fitted curve in the direction sought with a large enough effect; inconclusive = small, poorly fitted or top-dose-only effect, or another doubt; inactive = no such curve, though single readings can be large; an effect the other way counts as inactive or inconclusive.

O=C(NCc1ccccc1)C1CCCN(c2nccc(Nc3ccccc3F)n2)C1 (stereo not given)	none (no result: KDM5B inh)
CC(C)c1cccc(NC(=O)Cn2cccc2-c2nc(-c3ccc4c(c3)OCO4)no2)c1	KDM5B inh inconclusive
COc1ccc(-c2cc(=O)n3[nH]c(C)c(-c4ccccc4)c3n2)cc1OC	none (no result: IP6K1 inhibitor, SNCA expr inhib, SNCA viab count)
O=C(c1cc(=O)c2cc(Cl)ccc2o1)N(Cc1ccccc1)c1ccccn1	none (no result: IP6K1 inhibitor, SNCA expr inhib, SNCA viab count)
Cc1noc2c(-c3ccsc3)cc(-c3cccnc3)nc12	KDM5B inh inconclusive
Cn1ncc2c(C(=O)NCC#N)cc(-c3ccccc3F)nc21	none (no result: KDM5B inh, SNCA expr inhib, SNCA viab count)
O=C1CC(c2ccccc2)N(C(=O)CNC(=O)c2c[nH]c3ccccc23)CCCCCN1 (stereo not given)	KDM5B inh 28µM
CNc1nc2c(s1)C(c1ccc(F)c(F)c1)CC(=O)N2 (stereo not given)	KDM5B inh 32µM, IP6K1 inhibitor -37
Cc1ccc(C(=O)Oc2c(S(=O)(=O)c3ccccc3)c(C)nn2-c2ccccc2)cc1	KDM5B inh inconclusive
O=C1C=Cc2ccccc2/C1=C/N(O)c1ccccc1	none (no result: IP6K1 inhibitor, SNCA expr inhib, SNCA viab count)
COc1ccc(-c2cc(C(=O)Nc3ccccc3Cl)c3cnn(C)c3n2)cc1	none (no result: KDM5B inh, SNCA expr inhib, SNCA viab count)
CN(C)c1ccc(CN2CCNc3cc(Nc4ccccc4)ncc3C2)cc1	KDM5B inh 40µM, SNCA viab count inconclusive
Oc1ccccc1CN1CCNc2cnc(-c3ccccc3)cc2C1	KDM5B inh inconclusive
O=Cc1ccc(-c2ccc(F)cc2)cc1	KDM5B inh 89.1µM
Cc1ccc(-n2nc(-c3c(C)nc4scc(CC(=O)NCC(C)C)n4c3=O)cc2C)c(C)c1	none
Cc1nc(C2(C)CCN(C(=O)c3ccc(Cc4c(C)noc4C)o3)CC2)no1	none
O=C(c1n[nH]c2c1CCCC2)N1CCCC2(C1)Nc1cccnc1NC2=NC1CCCC1 (stereo not given)	KDM5B inh 25.1µM
Cc1cc(C(=O)N2CCn3nc(C(C)O)cc3C2)c2ccc(F)cc2n1 (stereo not given)	none
O=C(N[C@@H]1CN(c2ncccn2)C[C@H]1CO)c1ccoc1	KDM5B inh 13µM
COc1ccc(-c2nc(-c3nnn4c3COC(c3ccccc3Cl)C4)no2)cc1F (stereo not given)	KDM5B inh 13µM, SNCA viab count inconclusive
O=c1c(-c2cccs2)nc2cnc(N3CCNCC3)nc2n1Cc1cccs1	SNCA expr inhib 17.8µM, SNCA viab count inconclusive (no result: KDM5B inh, IP6K1 inhibitor)
CN1Cc2ccc(NCc3ccccc3)nc2C(C)(C(=O)NCc2ccc3c(c2)OCO3)C1 (stereo not given)	KDM5B inh inconclusive, SNCA expr inhib inconclusive
COc1ccccc1CCC(=O)N[C@@H]1CN(c2ncccn2)C[C@H]1CO	KDM5B inh 18µM
CC(Cn1cncn1)Nc1ccc(-c2nc(Cc3ccc(F)cc3)no2)cn1 (stereo not given)	KDM5B inh 25.1µM
Cc1cc(F)ccc1-c1[nH]nc2ncc(-c3cn[nH]c3)nc12	KDM5B inh 28µM, SNCA expr inhib inconclusive
O=C(Cc1ccc(Cl)cc1)NC1CCN(c2cc(-c3cccs3)[nH]n2)C1 (stereo not given)	KDM5B inh 8.9µM
CC(=O)NCCNC(=O)c1ccc(-c2ncc3cnc(-c4cccc(F)c4)cn23)cc1	KDM5B inh 28.2µM
C=CCOc1c(OC)ccc2c1CN(CC1CC1)C(=O)CCN2CC(O)COCc1ccco1 (stereo not given)	none (no result: KDM5B inh, SNCA expr inhib, SNCA viab count)
CC1(COCC2CC2)COc2ccc(C(=O)Nc3ccc4[nH]ccc4c3)cc2N1 (stereo not given)	SNCA expr inhib 7.08µM, SNCA viab count inconclusive
Cc1cc(C)c(CNC(=O)c2cc(-c3ccccc3F)cc3c2OCCN3C(C)C)c(=O)[nH]1	KDM5B inh 32µM, SNCA expr inhib inconclusive
COc1ccc(CN2CCC[C@H]2c2nc(-c3cncnc3N)no2)c(O)c1	KDM5B inh 32µM
CCc1cnc(N2CCC(COc3ccc4c(cnn4CCC(=O)O)c3)CC2)nc1	KDM5B inh 39.8µM
COc1cccc(-c2ccc(C(=O)N3CCC(N[S+](=O)([O-])c4ccc(C)cc4)CC3)cc2)c1	none (no result: KDM5B inh)
Cn1cccc1CN1CCC(N2CCOC2=O)CC1	KDM5B inh 89.1µM
Cc1ccc(S(=O)(=O)N2CCc3nc4cc[nH]n4c(=O)c3C2)cc1C	KDM5B inh 25.1µM
CN(C)CCNC(=O)C1(C)CN(Cc2ccccc2)Cc2ccc(N3CCOCC3)nc21 (stereo not given)	KDM5B inh 35.5µM
CN(C)c1ccc(CN2CCC[C@H]2c2nc(-c3ccnc(N4CCC(C(N)=O)CC4)c3)no2)cc1	KDM5B inh inconclusive
Cn1ncc2c(C(=O)N3CCN(Cc4ccccc4)CC3)cc(-c3ccc(C(F)(F)F)cc3)nc21	none (no result: KDM5B inh, SNCA expr inhib, SNCA viab count)
CNC(=O)C1CCCCN1Cc1ccc(-c2ccccc2OC)cc1 (stereo not given)	none (no result: KDM5B inh, SNCA expr inhib, SNCA viab count)
COc1cccc(N2C(=O)NC(=NC3CCCC3)C23CCCN(Cc2ccsc2)C3)c1 (stereo not given)	none
O=C(NCC1CC1)c1noc(-c2ccccc2F)n1	KDM5B inh 20µM
COc1ccc2cc(C(=O)NC3CCN(C(=O)N4CC5CC(C4)[C@H]4CCCC(=O)N4C5)CC3)[nH]c2c1 (stereo not given in full)	KDM5B inh 28.2µM
COc1ccc(CN2Cc3cc(NC(=O)c4ccc(Cl)cc4)ccc3OC(C)C2=O)c(OC)c1 (stereo not given)	KDM5B inh 25.1µM
COc1ccccc1-c1cccc(CN2CCC(N[S+](=O)([O-])c3c(C)noc3C)CC2)c1	none (no result: KDM5B inh)
COCC1CCN(c2ccc(-c3nc(-c4ccccc4C)no3)cn2)C1 (stereo not given)	KDM5B inh 32µM
CCNC(=O)CC1COc2ccc(C(=O)NCCOC)cc2N1C (stereo not given)	KDM5B inh 32µM
CC1(C(=O)Nc2ccc(F)c(Cl)c2)COCc2cnc(Nc3ccccc3)nc21 (stereo not given)	KDM5B inh inconclusive, SNCA expr inhib inconclusive
O=C(NCc1ccc(F)cc1)c1ccc2nccn2c1	KDM5B inh 28µM
Cc1ccc(S(=O)(=O)c2nnn3c2nc(N2CCCCC2)c2ccccc23)cc1	none
CCc1noc(-c2ccn3c(CNC(=O)c4ccoc4)nnc3c2)n1	KDM5B inh 28µM
Cc1cc(OS(C)(=O)=O)cc2c1C(=O)/C(=C/c1ccccc1F)O2	none (no result: IP6K1 inhibitor, SNCA expr inhib, SNCA viab count)
CCN1CCN(c2ccc(-c3nc(CCCc4ccccc4)no3)cn2)CC1	KDM5B inh inconclusive
COc1ccccc1CNC(=O)c1cc2c(N3CCCC3)nc(C)cn2n1	KDM5B inh 28µM
Cc1noc(C)c1-c1cc2cc(C(C)C)oc2c(-c2cccc(CO)c2)n1	KDM5B inh inconclusive
Cc1cccc(C(=O)NC(C2CC2)C2CC2)n1	none (no result: IP6K1 inhibitor, SNCA expr inhib, SNCA viab count)
COc1ccccc1-c1ccnc(N[C@H]2CO[C@H]3[C@@H]2OC[C@@H]3NS(C)(=O)=O)n1	KDM5B inh 35.5µM
CCOc1ccc2c(c1)cc(C(=O)NC(C)C)n2C	none (no result: IP6K1 inhibitor, SNCA expr inhib, SNCA viab count)
CC(C)Oc1ccc(CNC(=O)c2ccc(Cn3ccn4nc5c(c4c3=O)CCCC5)cc2)cc1	KDM5B inh 25µM
Cc1ccc(-c2cc3c(=O)n(CCNC(=O)c4cc(F)ccc4F)ccn3n2)cc1C	KDM5B inh inconclusive
CCCc1ccc([S+](=O)([O-])N2CCC3(CC2)[C@@H](C(=O)OCC)[C@@H](O)C(=O)N3C(C)C)cc1	none (no result: KDM5B inh, SNCA expr inhib, SNCA viab count)
